The values below come from the supplement of paper PMC7366291.

Structures can show the parent of a compound that is named as a salt. ± gives the standard deviation.

The subject of this assay is Danio rerio Tg(wt1b:EGFP) embryo, pronephros. Put plainly: glomerular separation, fold change vs DMSO control; higher = glomeruli further apart (abnormal). Conditions: 25 µM; exposure: 24-48 hpf. An outline of the steps: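 Dechorionated Tg(wt1b:EGFP) zebrafish embryos were exposed to 25 μM compound in 0.5% DMSO, HEPES-buffered E3 with 0.003% PTU, from 24 to 48 hpf at 28.5°C. Pronephroi were imaged dorsally in agarose-filled 96-well plates (470 nm, 10 z-slices). On maximum projections, 16 reference points were set manually in Fiji and a macro computed distances and angles. Values more than 2 SD from the feature mean were excluded. Each feature is a fold change relative to the mean of same-day DMSO controls.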
Molecule `CCN(CC)C(=O)/C(C#N)=C/c1cc(O)c(O)c([N+](=O)[O-])c1` [Entacapone] returned a glomerular separation of 1.88 ± 1.4. The same measure for `COC(=O)[C@@H]1[C@H]2C[C@H]3c4[nH]c5ccccc5c4CCN3C[C@@H]2CC[C@@H]1O` [Yohimbine hydrochloride]: 1.24 ± 0.41; for `CC(=O)SCC(Cc1ccccc1)C(=O)NCC(=O)OCc1ccccc1` (stereo not given) [Racecadotril]: 1.45 ± 0.84; for `O=C(NC(Cc1cc(=O)[nH]c2ccccc12)C(=O)O)c1ccc(Cl)cc1` (stereo not given) [Rebamipide]: 0.748 ± 0.25. The result for `CN1CCN(c2c(F)cc3c(=O)c(C(=O)O)cn(CCF)c3c2F)CC1` [Fleroxacin] reads 0.566 ± 0.3; that for `C[C@H]1[C@H](NC(=O)/C(=N\OC(C)(C)C(=O)O)c2csc(N)n2)C(=O)N1S(=O)(=O)O` [Aztreonam], 0.857 ± 0.2. `CCCCN(CCCC)CCCOC(=O)c1ccc(N)cc1` [Butacaine] gave a glomerular separation of 0.928 ± 0.47.

On to `COc1ccc(CN2CCN(C(c3ccc(F)cc3)c3ccc(F)cc3)CC2)c(OC)c1OC` [Lomerizine hydrochloride], for which the glomerular separation came out at 0.888 ± 0.33. The result for `Cc1ccsc1/C=C/C1=NCCCN1C` [Morantel tartrate] reads 0.982 ± 0.26; that for `CN(C)C(=N)NC(=N)N` [Metformin hydrochloride], 0.804 ± 0.19. Consider `COc1ccc2[nH]c([S+]([O-])Cc3ncc(C)c(OC)c3C)nc2c1` (stereo not given) [Omeprazole], for which the glomerular separation was found to be 1.15 ± 0.38. In turn, `CCN1CCN(C(=O)N[C@@H](C(=O)N[C@@H]2C(=O)N3[C@@H]2SC(C)(C)[C@@H]3C(=O)O)c2ccccc2)C(=O)C1=O` [Piperacillin sodium salt] gave a glomerular separation of 1.07 ± 0.47. `CC[C@H](C)C(=O)O[C@H]1CCC=C2C=C[C@H](C)[C@H](CC[C@@H]3C[C@@H](O)CC(=O)O3)[C@H]21` [Mevastatin] returned a glomerular separation of 4.87 ± 2.8. Regarding `COc1ccc2c(c1)N(C[C@H](C)CN(C)C)c1ccccc1S2` [Methotrimeprazine maleat salt], the glomerular separation turned out to be 1.16 ± 0.65. The result for `CC(C)(C)C(=O)OCOC(=O)[C@@H]1N2C(=O)[C@@H](NC(=O)[C@H](N)c3ccccc3)[C@H]2SC1(C)C` [Pivampicillin] reads 1.14 ± 0.47; that for `CN(CCOc1ccc(CC2SC(=O)NC2=O)cc1)c1ccccn1` (stereo not given) [Rosiglitazone Hydrochloride], 1.04 ± 0.39.

As for `CCN1CCCC1CNC(=O)c1cc(S(N)(=O)=O)ccc1OC` (stereo not given) [Sulpiride], the glomerular separation was 1.08 ± 0.28. The result for `CC(=O)Nc1ccc(O)cc1` [Acetaminophen] reads 0.86 ± 0.31.

For `CC(CN(C)C)CN1c2ccccc2CCc2ccccc21` (stereo not given) [Trimipramine maleate salt], the glomerular separation was found to be 0.996 ± 0.29. Take `Cc1cccn2c(=O)c(-c3nnn[nH]3)cnc12` [Pemirolast potassium]: the glomerular separation was determined as 1.25 ± 0.38. Take `Cc1c(NC(=O)c2cccnc2)c(=O)n(-c2ccccc2)n1C` [Nifenazone]: the glomerular separation came out at 0.806 ± 0.28. The same measure for `CC(C)(C)C(=O)OCOC(=O)[C@@H]1N2C(=O)[C@@H](/N=C/N3CCCCCC3)[C@H]2SC1(C)C` [Pivmecillinam hydrochloride]: 0.772 ± 0.17. The same measure for `COc1ccc(C2CNC(=O)C2)cc1OC1CCCC1` (stereo not given) [Rolipram]: 0.895 ± 0.31; for `COc1ccc(C(=O)NCc2ccc(OCCN(C)C)cc2)cc1OC` [Itopride]: 1.05 ± 0.44; for `O=C(NCC1CCCCN1)c1cc(OCC(F)(F)F)ccc1OCC(F)(F)F` (stereo not given) [Flecainide acetate]: 0.977 ± 0.32. The same measure for `Nc1ccc(/N=N/c2ccccc2)c(N)n1` [Phenazopyridine hydrochloride]: 1.27 ± 0.52; for `C1CCC(C(CC2CCCCN2)C2CCCCC2)CC1` (stereo not given) [Perhexiline maleate]: 1.12 ± 0.32. `CN[C@@H]1[C@H](O[C@H]2[C@H](O[C@H]3[C@H](O)[C@@H](O)[C@H](N=C(N)N)[C@@H](O)[C@@H]3N=C(N)N)O[C@@H](C)[C@]2(O)C=O)O[C@@H](CO)[C@H](O)[C@H]1O` [Streptomycin sulfate] had a glomerular separation of 0.691 ± 0.22.

Molecule `CC(C)(O/N=C(\C(=O)N[C@@H]1C(=O)N2C(C(=O)[O-])=C(C[n+]3ccccc3)CS[C@H]12)c1csc(N)n1)C(=O)O` [Ceftazidime pentahydrate] registered a glomerular separation of 0.761 ± 0.12.

`Nc1ccc(S(N)(=O)=O)cc1` [Sulfanilamide] came in with a glomerular separation of 0.646 ± 0.14. The result for `Cc1ncc(C[n+]2csc(CCO)c2C)c(N)n1` [Thiamine hydrochloride] reads 0.951 ± 0.4; that for `CN(C)[C@@H]1C(O)=C(C(N)=O)C(=O)[C@@]2(O)C(O)=C3C(=O)c4c(O)ccc(Cl)c4[C@@H](O)[C@H]3C[C@@H]12` [Demeclocycline hydrochloride], 0.928 ± 0.36; that for `Cc1cnc(C(=O)NCCc2ccc(S(=O)(=O)NC(=O)NC3CCCCC3)cc2)cn1` [Glipizide], 0.984 ± 0.34. The same measure for `Cc1cccc(C)c1NC(=O)CN1CCN(CCCC(c2ccc(F)cc2)c2ccc(F)cc2)CC1` [Lidoflazine]: 3 ± 1.2; for `CC1(C)S[C@@H]2[C@H](NC(=O)[C@H](NC(=O)N3CCNC3=O)c3ccccc3)C(=O)N2[C@H]1C(=O)O` [Azlocillin sodium salt]: 0.819 ± 0.3; for `CCOC(=O)[C@H](CCc1ccccc1)N[C@@H](C)C(=O)N1Cc2ccccc2C[C@H]1C(=O)O` [Quinapril hydrochloride]: 0.927 ± 0.39. The same measure for `CCCCC(CC)CN1CN(CC(CC)CCCC)CC(C)(N)C1` (stereo not given) [Hexetidine]: 1.05 ± 0.29; for `CC(C)N1CCN(c2ccc(OCC3COC(Cn4cncn4)(c4ccc(Cl)cc4Cl)O3)cc2)CC1` (stereo not given) [Terconazole]: 0.864 ± 0.17; for `CN(C/C=C/c1ccccc1)Cc1cccc2ccccc12` [Naftifine hydrochloride]: 1.03 ± 0.34. Take `c1ccc(CC2=NCCN2)cc1` [Tolazoline hydrochloride]: the glomerular separation stood at 0.955 ± 0.4.
